From the supplement of paper PMC6555819

Assays:
Assay in all cases: PBM binding z-score (relative to random genomic background probes); higher = stronger binding; sequences stand for … in GC…GCGATTGACAGCGTAGAATGAAGG
[1] = tested on: FXR:RXRa (NR concentration 270 nM, RXRa partner concentration 90 nM)
Summary of the method: (§1)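 The probes on custom Agilent 4×180K protein-binding microarrays were double-stranded, with 34-nt variable regions bearing direct-repeat seeds, single-nucleotide variants, half-site ablations and random human genomic background sequences. Incubation lasted 1 h with ligand-free nuclear receptor dimers in PBS pH 7.4, 2% milk, 0.02% Triton X-100, 1 mM DTT, 0.2 mg/mL BSA and 0.4 mg/ml salmon testes DNA. Antibodies against each partner (one per run) detected bound dimers, and fluorescence scans were regression-normalized. Binding z-scores take the random background probes as reference.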

[2] = tested on: LXRa:RXRa (NR concentration 270 nM, RXRa partner concentration 90 nM)
Summary of the method: as §1

[3] = tested on: LXRa homodimer (NR concentration 270 nM)
Summary of the method: as §1

[4] = tested on: LXRb:RXRa (NR concentration 270 nM, RXRa partner concentration 90 nM)
Summary of the method: as §1

[5] = tested on: LXRb homodimer (NR concentration 270 nM)
Summary of the method: as §1

[6] = tested on: PPARa:RXRa (NR concentration 270 nM, RXRa partner concentration 90 nM)
Summary of the method: as §1

[7] = tested on: PPARg:RXRa (NR concentration 180 nM, RXRa partner concentration 90 nM)
Summary of the method: as §1

[8] = tested on: PPARg:RXRa 270nM:90nM, anti-RXR (NR concentration 270 nM, RXRa partner concentration 90 nM)
Summary of the method: as §1

[9] = tested on: PPARg:RXRa 30nM:10nM, anti-RXR (NR concentration 30 nM, RXRa partner concentration 10 nM)
Summary of the method: as §1

[10] = tested on: PPARg:RXRa 90nM:30nM, anti-RXR (NR concentration 90 nM, RXRa partner concentration 30 nM)
Summary of the method: as §1

[11] = tested on: PPARg:RXRa DBDmut IVT, anti-RXR (DBD mutation: RXRa K156A/R161A, NR concentration 270 nM, RXRa partner concentration 90 nM)
Summary of the method: as §1

[12] = tested on: PPARg:RXRa IVT, anti-PPARg (NR concentration 270 nM, RXRa partner concentration 90 nM)
Summary of the method: as §1

[13] = tested on: PPARg DBDmut:RXRa IVT, anti-PPARg (DBD mutation: PPARg1 K132A/R137A, NR concentration 270 nM, RXRa partner concentration 90 nM)
Summary of the method: as §1

[14] = tested on: PPARg DBDmut IVT, anti-PPARg (DBD mutation: PPARg1 K132A/R137A, NR concentration 270 nM)
Summary of the method: as §1

[15] = tested on: PPARg homodimer (NR concentration 180 nM)
Summary of the method: as §1

[16] = tested on: PXR:RXRa (NR concentration 270 nM, RXRa partner concentration 90 nM)
Summary of the method: as §1

[17] = tested on: PXR homodimer (NR concentration 270 nM)
Summary of the method: as §1

[18] = tested on: RARa:RXR (NR concentration 270 nM, RXRa partner concentration 90 nM)
Summary of the method: as §1

[19] = tested on: RARa homodimer (NR concentration 270 nM)
Summary of the method: as §1

[20] = tested on: RARb:RXRa (NR concentration 270 nM, RXRa partner concentration 90 nM)
Summary of the method: as §1

| Sequence | PBM binding z-score [1] | PBM binding z-score [2] | PBM binding z-score [3] | PBM binding z-score [4] | PBM binding z-score [5] | PBM binding z-score [6] | PBM binding z-score [7] | PBM binding z-score [8] | PBM binding z-score [9] | PBM binding z-score [10] | PBM binding z-score [11] | PBM binding z-score [12] | PBM binding z-score [13] | PBM binding z-score [14] | PBM binding z-score [15] | PBM binding z-score [16] | PBM binding z-score [17] | PBM binding z-score [18] | PBM binding z-score [19] | PBM binding z-score [20] |
| --- | --- | --- | --- | --- | --- | --- | --- | --- | --- | --- | --- | --- | --- | --- | --- | --- | --- | --- | --- | --- |
| GCGACTGGGGCAAAGCAGGTCACCATAAGGTTGG | 0.839 | 1.93 | -0.00602 | 1.53 | -1.06 | 3.18 | 2.77 | 2.65 | 0.521 | 1.7 | 3.8 | 4.81 | 0.568 | -0.842 | 1.51 | 3.05 | -0.164 | 2.96 | -0.0737 | 2.42 |
| CTTCAAAGTTCAACTAAGGTAACGTAAAGCACGC | 7.28 | 6.39 | 5.24 | 4.06 | 2.56 | 5.12 | 3.32 | 4.03 | 1.49 | 3.06 | 0.299 | 1.44 | 1.35 | 1.17 | 3.47 | 5.58 | 4.16 | 4.32 | 2.15 | 5.19 |
| AGAACGAGGCCACGCTGAGTTGATAGCAGAGTAG | 0.0545 | -0.515 | -0.521 | -0.809 | -0.992 | 0.356 | 0.903 | 0.196 | -0.0987 | 0.189 | 3.08 | 2.31 | 0.24 | 0.0825 | -0.457 | -0.0371 | -0.451 | -0.283 | -0.379 | 1.17 |
| CATTACGGGTCACGAGGTTATAGCACGACGAGCG | 7.14 | 6.04 | 2.06 | 4.56 | 1 | 6.33 | 8.49 | 7.3 | 4.45 | 6.59 | 5.61 | 5.99 | 1.73 | 1.78 | 4.62 | 4.8 | 0.703 | 6.52 | 1.04 | 4.68 |
| CCTTACGGGTCAACGTTATAGCACGGGTGGTACG | 4.79 | 3.47 | -0.0163 | 2.99 | -0.125 | 4.99 | 4.45 | 4.48 | 1.52 | 3.43 | 2 | 3.53 | 0.108 | -0.133 | 1.79 | 3.18 | -0.188 | 3.99 | 0.25 | 4.13 |
| GCGACTGGGGCATCAGCAGGTTACCAGAACTTAA | -0.204 | -0.156 | -0.341 | 0.413 | -1.13 | 1.04 | 0.791 | 0.667 | -0.35 | 0.126 | 3.48 | 3.19 | -0.703 | -1.1 | 0.612 | -0.0392 | -0.687 | 0.483 | -0.801 | 0.987 |
